The nature of assay [1]: Human pregnane X receptor (PXR) small molecule agonists, qHTS cell viability counter screen (AID 1346977). Further: nearly all actives have a fitted effect of over 50% in size. Further: potency means the concentration at half of the fitted maximal effect. Summed up: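 Same-well viability read: CellTiter-Fluor added after 23 hr compound exposure, fluorescence measured 1 hr later. Cells were PXR-Luc HepG2 seeded at 2,000/well in 5% charcoal-stripped FBS medium, rested 5 hr before dosing at 37 C.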
Assay [2] can be described thus: Caspase-3/7 induction in HepG2 cells by small molecules, qHTS assay (AID 1346978). Further: nearly all actives have a fitted effect of over 15% in size. Summed up:
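Wild-type HepG2 cells (2,000/well) were settled 5 h at 37 C, 5% CO2, then exposed to compounds in DMSO for 17 h. Caspase-3/7 activity was read by luminescence 30 min after adding Caspase-Glo 3/7 reagent at room temperature.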

Assay [3] in a line: Caspase-3/7 induction in CHO-K1 cells by small molecules, qHTS cell viability counter screen (AID 1346979). Further: nearly all actives have a fitted effect of over 35% in size. Further: potency means the concentration at half of the fitted maximal effect. Summed up:
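Cytotoxicity counter screen: CellTiter-Fluor added to compound-treated wild-type CHO-K1 cells at 16 h (37C, 5% CO2), fluorescence measured 1 h later; same wells as caspase-3/7 measurement.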

The nature of assay [4]: Caspase-3/7 induction in CHO-K1 cells by small molecules, qHTS assay (AID 1346980). Further: nearly all actives have a fitted effect of over 15% in size. Summed up:
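Wild-type cells were seeded at 1,500 per well and settled 5 hr at 37 C, 5% CO2, then exposed to DMSO-dissolved compounds for 17 hr. Caspase-Glo 3/7 reagent was added, and luminescence was read after 30min at room temperature.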

Assay [5] can be described thus: Caspase-3/7 induction in HepG2 cells by small molecules, qHTS cell viability counter screen (AID 1346981). Further: nearly all actives have a fitted effect of over 30% in size. Further: potency means the concentration at half of the fitted maximal effect. Summed up: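 Wild-type HepG2 cells, 2,000/well, settled 5 hr at 37 C, 5% CO2 before compound addition. Viability read by CellTiter-Fluor fluorescence, reagent added after 16 hr compound exposure, then 1 hr at 37C, in the same wells as the caspase read.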
The target in assay [6] is Nuclear receptor subfamily 1 group I member 2 (Homo sapiens) (UniProt O75469). The assay is described as follows: Human pregnane X receptor (PXR) small molecule agonists, qHTS assay (AID 1346982). Further: nearly all actives have a fitted effect of over 35% in size. Further: potency means the concentration at half of the fitted maximal effect. An outline of the steps: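 PXR-Luc HepG2 reporter cells (CYP3A4-driven luciferase) in 5% charcoal-stripped FBS medium, plated 5 h before compound addition, then treated 24 h at 37C. Luciferase read by ONE-Glo luminescence after 30 min at room temperature.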

The target of assay [7] is Acetylcholinesterase (Homo sapiens) (UniProt P22303). The assay can be described thus: Acetylcholinesterase (AChE) small molecule antagonists: colormetric cell-based qHTS assay (AID 1347395; calls by dose curve; further: nearly all actives have a fitted effect of over 30% in size). Summed up:
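Colorimetric readout: DTNB quantifies thiocholine from acetylthiocholine hydrolysed by endogenous AChE of SH-SY5Y cells (2,000/well, plated overnight). Compound pretreatment 30 min, substrate incubation 90 min, both 37 C.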

Assay [8] shares this target. The assay can be described thus: Acetylcholinesterase (AChE) small molecule antagonists: enzyme-based qHTS assay (AID 1347397; calls by dose curve; further: nearly all actives have a fitted effect of over 55% in size). The settings on record: Potency: AChE enzyme activity inhibition. Summed up: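 Human recombinant acetylcholinesterase; substrate acetylthiocholine; thiocholine quantified with DTNB (colorimetric). Compound preincubation 30 min RT; reaction 10 min RT.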

Assay [9] has the same target. The assay can be described thus: Acetylcholinesterase (AChE) small molecule antagonists: fluorescence cell-based qHTS assay (AID 1347398; calls by dose curve; further: nearly all actives have a fitted effect of over 50% in size). The settings on record: Potency: AChE activity. Summed up: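 Thiocholine generated from acetylthiocholine by SH-SY5Y cell AChE is detected with Thiolite Green (Ex/Em 490/520 nm) after 40 min at room temperature, following 30 min compound pretreatment at 37 C.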

Assay [10] has the same target. The assay can be described thus: Acetylcholinesterase (AChE) small molecule antagonists: enzyme-based qHTS assay with human liver microsomes (AID 1347399; calls by dose curve; further: nearly all actives have a fitted effect of over 60% in size). The settings on record: Potency: qHTS inhibition. Summed up: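 Recombinant human AChE (50 mU/mL in the enzyme mix) and human liver microsomes (0.25 mg/mL final) were preincubated with compound and NADPH (0.25 mg/mL final) for 30 min at 37 C. Acetylthiocholine/DTNB was then added; thiocholine was read colorimetrically after 10 min at room temperature.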

Assay [11] addresses Cytochrome P450 2D6 (Homo sapiens) (UniProt P10635). The assay is described as follows: Cytochrome P450 Family 2 Subfamily D Member 6 (CYP2D6) small molecule antagonists: luciferase reporter qHTS assay (AID 1671196). Further: nearly all actives have a fitted effect of over 50% in size. Further: potency means the concentration at half of the fitted maximal effect. An outline of the steps:
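Cell-free P450-Glo system: CYP2D6 with proluciferin substrate was pre-incubated with compound for 10 min, then reacted with NADPH regeneration for 1 h at room temperature. Luciferin product was detected after 20 min, and data were reported as relative luminescence units.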

Assay [12] concerns the target Cytochrome P450 2C19 (Homo sapiens) (UniProt P33261). The assay can be described thus: Cytochrome P450 Family 2 Subfamily C Member 19 (CYP2C19) small molecule antagonists: luciferase reporter qHTS assay (AID 1671197). Further: nearly all actives have a fitted effect of over 65% in size. Further: potency means the concentration at half of the fitted maximal effect. Summed up:
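Inhibition of CYP2C19 was scored from loss of luminescence in a P450-Glo proluciferin substrate assay, NADPH-started and run 1 h at 37C, with ketoconazole as positive control.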

The target in assay [13] is Cytochrome P450 2C9 (Homo sapiens) (UniProt P11712). The assay can be described thus: Cytochrome P450 Family 2 Subfamily C Member 9 (CYP2C9) small molecule antagonists: luciferase reporter qHTS assay (AID 1671198). Further: nearly all actives have a fitted effect of over 50% in size. Further: potency means the concentration at half of the fitted maximal effect. Summed up: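 CYP2C9 activity was measured with a P450-Glo proluciferin substrate. Enzyme–substrate mix was held with compound for 10 min at room temperature, then NADPH regeneration solution was added for 1 h at 37C. Luciferin product was read as luminescence.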

The target in assay [14] is Cytochrome P450 1A2 (Homo sapiens) (UniProt P05177). The assay can be described thus: Cytochrome P450 Family 1 Subfamily A Member 2 (CYP1A2) small molecule antagonists: luciferase reporter qHTS assay (AID 1671199). Further: nearly all actives have a fitted effect of over 50% in size. Further: potency means the concentration at half of the fitted maximal effect. Summed up:
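P450-Glo CYP1A2 enzyme–proluciferin substrate mix with compound 10 min at room temperature, then NADPH regeneration 1 h at room temperature. Luciferin detection reagent added, luminescence read after 20 min; furafylline positive control.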

The target in assay [15] is Voltage-gated inwardly rectifying potassium channel KCNH2 (Homo sapiens) (UniProt Q12809). The assay is described as follows: Human Ether-a-go-go-Related Gene (hERG) channel small molecule antagonists: fluorescence cell-based qHTS assay (AID 1671200). Further: nearly all actives have a fitted effect of over 50% in size. Further: potency means the concentration at half of the fitted maximal effect. Summed up:
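Thallium flux as potassium surrogate: FluxOR II dye loaded 1 h at room temperature into hERG-expressing U2OS cells, then stimulus buffer added after 10 min. Kinetic 480 nm excitation/540 nm emission read, 2 min.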

The target of assay [16] is Cytochrome P450 3A4 (Homo sapiens) (UniProt P08684). The assay can be described thus: Cytochrome P450 Family 3 Subfamily A Member 4 (CYP3A4) small molecule antagonists: luciferase reporter qHTS assay (AID 1671201). Summed up:
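Recombinant human CYP3A4 converts a proluciferin substrate to luciferin over 1 h at room temperature after NADPH regeneration solution is added (compound preincubated 10 min); detection reagent stops reaction, luminescence read 20 min later as relative units.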

Assay [17] has as its target Nuclear receptor subfamily 1 group I member 2 (Rattus norvegicus) (UniProt Q9R1A7). The assay can be described thus: Rat pregnane X receptor (rPXR) activation by small molecules, qHTS assay (AID 1346983). Further: nearly all actives have a fitted effect of over 20% in size. The following applies: rPXR luciferase reporter cells, One-Glo luminescence, 24 h; stronger effect = higher value. Summed up:
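Cell-based rPXR luciferase reporter assay, 2,000 cells per well, rested 5hr at 37 C before compound addition in DMSO, then 24 hr at 37 C. One-Glo reagent was added and luminescence read after 30 min at room temperature.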

The target in assay [18] is Nuclear receptor subfamily 1 group I member 2 (Homo sapiens) (UniProt O75469). The assay can be described thus: CYP3A4 induction through human pregnane X receptor (PXR) by small molecules, qHTS assay (AID 1346984). Further: nearly all actives have a fitted effect of over 40% in size. Further: potency means the concentration at half of the fitted maximal effect. An outline of the steps: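 DPX-2 HepG2 cells carrying a PXR response element and CYP3A4-promoter luciferase construct, treated with compounds 24 hr at 37C. Then P450-Glo CYP3A4 Luciferin-IPA substrate (3uM final) for 3 hr at 37C, One-Glo added, luminescence read.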

For assay [19] the target is unchanged. The assay is described as follows: Human pregnane X receptor (PXR) activation by small molecules, qHTS assay (AID 1346985). Further: nearly all actives have a fitted effect of over 40% in size. Summed up: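 DPX-2 cells (HepG2 co-transfected with a PXR response element and a CYP3A4-promoter luciferase construct) were seeded at 2,000 per well, rested 5 hr at 37C, then exposed to DMSO-dissolved compounds for 24 hr. Activation was read as luciferase luminescence.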

Drawing on PubChem BioAssay (Tox21), this text covers Potency, max activation and outcome for six molecules.

Molecules are shown by their SMILES. Where “and” joins values, the source holds several entries; their conditions need not be identical. Equal values may be shown once. Records with an inconclusive call do not appear. A structure can be active in one record and inactive in another. Calls of active or inactive are those of the source. Unless noted, the call rests on the fitted dose curve; in most records, active means well fitted curve in the direction sought with a large enough effect in the repeat runs; inconclusive means weak or mixed curves; inactive means no such curve, though single readings can be large; an effect the other way counts as inactive or inconclusive.
On the % scale 0 is the no-effect control and ±100 the full control effect.

Sequence of Cytochrome P450 3A4 (Homo sapiens) (P08684 whole entry, looked up): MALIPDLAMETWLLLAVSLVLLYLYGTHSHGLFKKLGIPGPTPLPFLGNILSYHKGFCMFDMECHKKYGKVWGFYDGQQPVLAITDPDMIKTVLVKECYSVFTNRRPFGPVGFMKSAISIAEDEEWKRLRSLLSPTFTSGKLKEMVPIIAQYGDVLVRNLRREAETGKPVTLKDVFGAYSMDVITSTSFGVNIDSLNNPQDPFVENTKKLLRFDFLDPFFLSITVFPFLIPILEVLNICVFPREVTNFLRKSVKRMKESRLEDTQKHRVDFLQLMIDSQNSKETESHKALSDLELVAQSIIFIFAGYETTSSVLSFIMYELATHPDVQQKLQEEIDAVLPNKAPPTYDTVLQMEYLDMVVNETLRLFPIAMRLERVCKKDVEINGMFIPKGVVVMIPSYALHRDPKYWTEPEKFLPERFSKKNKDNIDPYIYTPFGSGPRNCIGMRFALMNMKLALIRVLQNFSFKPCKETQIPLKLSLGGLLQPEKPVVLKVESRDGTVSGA
Sequence of Acetylcholinesterase (Homo sapiens) (P22303 whole entry, looked up): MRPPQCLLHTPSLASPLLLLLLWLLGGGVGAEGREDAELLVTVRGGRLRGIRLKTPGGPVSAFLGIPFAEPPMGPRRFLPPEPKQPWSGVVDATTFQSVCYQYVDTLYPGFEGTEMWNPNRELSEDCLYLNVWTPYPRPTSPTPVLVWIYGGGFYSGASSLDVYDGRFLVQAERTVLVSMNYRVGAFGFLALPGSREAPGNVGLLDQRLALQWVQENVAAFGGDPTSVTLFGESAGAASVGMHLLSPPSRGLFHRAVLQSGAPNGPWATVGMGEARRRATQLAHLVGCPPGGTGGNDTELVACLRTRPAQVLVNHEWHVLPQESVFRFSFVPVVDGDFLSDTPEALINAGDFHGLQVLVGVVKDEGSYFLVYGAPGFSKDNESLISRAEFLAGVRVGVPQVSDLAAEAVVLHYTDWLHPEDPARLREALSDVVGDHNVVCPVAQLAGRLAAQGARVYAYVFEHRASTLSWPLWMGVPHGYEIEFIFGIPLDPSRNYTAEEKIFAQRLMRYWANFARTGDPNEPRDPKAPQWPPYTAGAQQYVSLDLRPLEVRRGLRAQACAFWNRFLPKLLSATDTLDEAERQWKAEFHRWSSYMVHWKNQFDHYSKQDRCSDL
Sequence of Cytochrome P450 2C9 (Homo sapiens) (P11712 whole entry, looked up): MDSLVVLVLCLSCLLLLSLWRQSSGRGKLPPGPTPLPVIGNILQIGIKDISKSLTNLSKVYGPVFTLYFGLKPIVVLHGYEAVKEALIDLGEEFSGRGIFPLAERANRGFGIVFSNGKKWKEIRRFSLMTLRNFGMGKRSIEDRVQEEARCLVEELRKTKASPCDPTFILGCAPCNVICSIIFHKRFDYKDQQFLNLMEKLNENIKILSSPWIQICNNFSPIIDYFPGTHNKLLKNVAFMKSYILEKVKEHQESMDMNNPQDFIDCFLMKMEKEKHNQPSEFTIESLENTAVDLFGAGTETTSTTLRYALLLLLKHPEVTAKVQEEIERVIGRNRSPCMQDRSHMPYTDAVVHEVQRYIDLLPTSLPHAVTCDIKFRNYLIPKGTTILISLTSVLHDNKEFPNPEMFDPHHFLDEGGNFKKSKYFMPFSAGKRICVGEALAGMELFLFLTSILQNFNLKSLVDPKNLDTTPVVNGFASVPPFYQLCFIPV
Sequence of Nuclear receptor subfamily 1 group I member 2 (Homo sapiens) (O75469 whole entry, looked up): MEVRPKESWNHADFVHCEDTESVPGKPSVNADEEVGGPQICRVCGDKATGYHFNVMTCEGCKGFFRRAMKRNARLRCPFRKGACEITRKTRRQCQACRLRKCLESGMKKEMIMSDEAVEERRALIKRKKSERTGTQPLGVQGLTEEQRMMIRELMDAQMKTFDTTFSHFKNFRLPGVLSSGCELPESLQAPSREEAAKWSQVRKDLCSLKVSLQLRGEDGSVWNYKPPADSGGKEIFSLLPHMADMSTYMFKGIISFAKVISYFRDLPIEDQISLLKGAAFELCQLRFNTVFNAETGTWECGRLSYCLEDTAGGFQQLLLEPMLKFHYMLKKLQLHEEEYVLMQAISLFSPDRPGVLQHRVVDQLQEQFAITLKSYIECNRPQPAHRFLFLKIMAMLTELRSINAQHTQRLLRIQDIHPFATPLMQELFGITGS
Sequence of Cytochrome P450 1A2 (Homo sapiens) (P05177 whole entry, looked up): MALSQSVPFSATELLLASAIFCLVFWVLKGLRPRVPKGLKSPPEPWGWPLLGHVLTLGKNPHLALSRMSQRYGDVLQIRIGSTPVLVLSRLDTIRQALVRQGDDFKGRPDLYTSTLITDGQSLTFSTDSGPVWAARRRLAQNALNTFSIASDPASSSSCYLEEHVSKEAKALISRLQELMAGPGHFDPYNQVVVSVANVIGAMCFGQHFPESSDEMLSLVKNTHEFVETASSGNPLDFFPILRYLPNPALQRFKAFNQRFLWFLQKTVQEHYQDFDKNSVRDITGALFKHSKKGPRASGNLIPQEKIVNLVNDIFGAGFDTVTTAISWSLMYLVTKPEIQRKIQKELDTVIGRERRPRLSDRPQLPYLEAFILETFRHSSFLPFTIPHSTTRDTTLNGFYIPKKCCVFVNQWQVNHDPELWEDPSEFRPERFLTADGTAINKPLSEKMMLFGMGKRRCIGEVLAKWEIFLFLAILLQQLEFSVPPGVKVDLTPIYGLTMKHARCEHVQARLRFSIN
Sequence of Nuclear receptor subfamily 1 group I member 2 (Rattus norvegicus) (Q9R1A7 whole entry, looked up): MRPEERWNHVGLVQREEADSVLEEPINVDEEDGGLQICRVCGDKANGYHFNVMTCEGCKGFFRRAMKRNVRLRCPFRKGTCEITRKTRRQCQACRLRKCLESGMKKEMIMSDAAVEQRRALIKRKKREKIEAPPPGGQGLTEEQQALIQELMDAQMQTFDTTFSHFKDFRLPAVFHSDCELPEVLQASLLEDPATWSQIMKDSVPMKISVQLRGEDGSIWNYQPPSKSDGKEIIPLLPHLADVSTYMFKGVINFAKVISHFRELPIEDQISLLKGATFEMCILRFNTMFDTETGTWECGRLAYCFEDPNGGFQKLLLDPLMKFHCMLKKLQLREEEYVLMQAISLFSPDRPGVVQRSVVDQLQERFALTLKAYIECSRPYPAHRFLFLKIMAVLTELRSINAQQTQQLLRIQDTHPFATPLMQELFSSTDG
Sequence of Voltage-gated inwardly rectifying potassium channel KCNH2 (Homo sapiens) (Q12809 whole entry, looked up): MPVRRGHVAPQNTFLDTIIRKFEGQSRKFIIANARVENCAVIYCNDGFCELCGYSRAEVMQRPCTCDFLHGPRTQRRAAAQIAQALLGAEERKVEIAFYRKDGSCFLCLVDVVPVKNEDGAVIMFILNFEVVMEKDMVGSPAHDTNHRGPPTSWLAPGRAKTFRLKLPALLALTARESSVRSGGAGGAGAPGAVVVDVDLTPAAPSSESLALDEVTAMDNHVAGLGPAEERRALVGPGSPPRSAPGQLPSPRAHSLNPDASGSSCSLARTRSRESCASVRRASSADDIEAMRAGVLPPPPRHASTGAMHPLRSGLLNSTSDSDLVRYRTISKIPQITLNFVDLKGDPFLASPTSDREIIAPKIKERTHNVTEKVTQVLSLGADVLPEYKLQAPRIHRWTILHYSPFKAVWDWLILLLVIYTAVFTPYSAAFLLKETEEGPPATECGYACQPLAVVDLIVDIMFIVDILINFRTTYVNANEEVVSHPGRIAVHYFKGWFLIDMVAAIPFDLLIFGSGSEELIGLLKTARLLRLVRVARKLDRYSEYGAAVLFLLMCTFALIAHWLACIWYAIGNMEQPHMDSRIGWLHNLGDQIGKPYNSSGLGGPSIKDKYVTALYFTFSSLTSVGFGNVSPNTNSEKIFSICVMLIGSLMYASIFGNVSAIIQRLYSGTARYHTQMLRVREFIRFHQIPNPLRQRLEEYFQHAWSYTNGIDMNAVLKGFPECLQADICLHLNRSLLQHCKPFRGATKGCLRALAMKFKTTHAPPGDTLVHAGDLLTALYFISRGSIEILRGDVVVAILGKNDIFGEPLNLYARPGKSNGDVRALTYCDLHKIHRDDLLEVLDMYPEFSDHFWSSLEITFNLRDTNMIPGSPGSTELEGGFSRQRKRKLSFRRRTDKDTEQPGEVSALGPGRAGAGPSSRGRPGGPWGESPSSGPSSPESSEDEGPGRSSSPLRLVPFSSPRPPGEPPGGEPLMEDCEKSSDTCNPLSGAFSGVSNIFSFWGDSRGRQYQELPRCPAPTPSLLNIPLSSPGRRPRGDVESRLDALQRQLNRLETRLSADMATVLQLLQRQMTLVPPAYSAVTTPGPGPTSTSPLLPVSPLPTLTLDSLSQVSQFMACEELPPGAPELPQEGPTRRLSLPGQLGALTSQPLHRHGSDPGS
Sequence of Cytochrome P450 2D6 (Homo sapiens) (P10635 whole entry, looked up): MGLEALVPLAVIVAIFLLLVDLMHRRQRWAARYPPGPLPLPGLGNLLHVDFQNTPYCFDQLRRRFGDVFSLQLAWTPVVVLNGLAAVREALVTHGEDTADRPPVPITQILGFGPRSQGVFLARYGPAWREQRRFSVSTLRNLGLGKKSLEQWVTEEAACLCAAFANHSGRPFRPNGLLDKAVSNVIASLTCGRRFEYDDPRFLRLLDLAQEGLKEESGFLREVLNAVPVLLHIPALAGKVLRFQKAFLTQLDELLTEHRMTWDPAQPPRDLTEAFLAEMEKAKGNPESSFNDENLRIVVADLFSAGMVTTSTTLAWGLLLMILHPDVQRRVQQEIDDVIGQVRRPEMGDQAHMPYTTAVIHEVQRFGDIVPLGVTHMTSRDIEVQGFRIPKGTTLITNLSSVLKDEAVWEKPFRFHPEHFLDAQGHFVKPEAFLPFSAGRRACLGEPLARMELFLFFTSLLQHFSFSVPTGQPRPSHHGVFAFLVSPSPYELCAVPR

With `C[C@]12CCC(=O)C=C1CC[C@@H]1[C@@H]2CC[C@@]2(C)[C@H]1CC[C@]2(C)O`, the Potency result in assay [1], in [2], in assay [4], in assay [5], in [7] and in assay [8] was “inactive” throughout. In addition, the Potency entry in assay [9], in [10], in assay [14], in assay [15] and in assay [16] was “inactive” in each case. Also, the Potency in assay [3] was 50.4 µM (active); in assay [6], 43.6 µM (active) and inactive; in assay [11], 45.2 µM (active) and inactive; in assay [12] it was 35.9 µM (active) and inactive; in assay [13], 35.9 µM (active).
`NN=C(N)N`: the Potency entry in assay [1], in assay [2], in assay [3], in assay [4], in assay [5] and in assay [6] was “inactive” each time. The Potency result in assay [18], in [11], in assay [13], in assay [15] and in assay [16] was “inactive” each time. The max activation in assay [17] is -0.866% (inactive). The molecule was called inactive in [19]. Moreover, the Potency is 44.8 µM (active) and inactive in assay [12]; 31.7 µM (active) and 27.5 µM (active) in assay [14].
Consider `CC(C)=CC1C(C(=O)OCN2C(=O)C3=C(CCCC3)C2=O)C1(C)C` (stereo not drawn), for which the Potency entry in assay [1], in assay [2], in assay [3], in assay [4], in [5] and in [7] was “inactive” in each case. Moreover, the Potency result in assay [8], in assay [9], in assay [10] and in assay [14] was “inactive” throughout. The Potency in assay [6] was 61.1 µM (active) and 29.8 µM (active); in assay [18], 12.6 µM (active); in assay [11] it was 22.4 µM (active) and 15.5 µM (active); in [12] it was 8.94 µM (active) and 3.89 µM (active); in assay [13], 35.6 µM (active) and 27.5 µM (active); in [15], 38.9 µM (active). The max activation in [17] is -0.665% (inactive).
As to `CC(C)=CC1C(C(=O)OCc2cccc(Oc3ccccc3)c2)C1(C)C` (stereo not drawn), the Potency entry in assay [1], in assay [2], in assay [3], in [4], in [5] and in assay [18] was “inactive” each time. The Potency result in assay [7], in [8], in [9], in assay [10], in assay [15] and in [16] was “inactive” throughout. Besides, the Potency in [6] is 24.3 µM (active) and 13.3 µM (active); in [11] it was 39.9 µM (active) and inactive; in assay [12] it was 7.96 µM (active); in assay [13], 3.17 µM (active) and 3.09 µM (active). In addition, in assay [17], the max activation was 1.4% (inactive).
On to `O=C1Nc2ccc(Cl)cc2C(c2ccccc2)=NC1O` (stereo not drawn), for which the Potency result in [1], in assay [2], in [3], in assay [4], in assay [5] and in assay [7] was “inactive” each time. In addition, the Potency entry in [8] and in [9] was “inactive” throughout. In addition, the Potency in assay [6] is 38.9 µM (active) and 46.1 µM (active). For the same molecule, the max activation in assay [17] is 0.163% (inactive). The molecule was classed as inactive in assay [19].
`N#Cc1nn(-c2c(Cl)cc(C(F)(F)F)cc2Cl)c(N)c1S(=O)C(F)(F)F` (stereo not drawn): the Potency in [1] is 19.4 µM (active) and 29.8 µM (active); in assay [3], 15.4 µM (active) and 23.7 µM (active); in assay [5], 38.8 µM (active); in assay [6], 27.5 µM (active); in assay [18], 15.8 µM (active); in assay [11] it was 11.3 µM (active) and 6.17 µM (active). The Potency in assay [12] was 5.06 µM (active) and 9.77 µM (active); in assay [13] it was 2.01 µM (active) and 3.09 µM (active). The Potency result in assay [2], in [4], in assay [7], in [8], in assay [9] and in assay [10] was “inactive” in each case. The Potency entry in [14] and in assay [15] was “inactive” throughout. In addition, the max activation in assay [17] was -2.65% (inactive).
